From PubChem BioAssay AID1159580 (chemical genetic matrix, 2015)
Screen size: about 5,500 compounds; about 2,000 (36%) were called active. Not shown: some 18% with an inconclusive outcome. Rule as the data show it: active = normalized growth mostly below about 0.91 (no sharp cut-off); inconclusive = no clear call, values can overlap the other calls; inactive = mostly above about 0.92. Some of the results follow.

Assay: chemical genetic growth profiling, strain panel (AID 1159580);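 also: tested at 20 µM; growth read once vehicle control cultures reached saturation at 30 °C; 1 = growth at the plate median or of vehicle wells; lower values mean less growth of the strain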
Details: growth OD
[1] = S. cerevisiae deletion strains, locus YDL101C, strain DUN1, active compounds read low
[2] = S. cerevisiae deletion strains, locus YHR030C, strain SLT2, active compounds read low
[3] = S. cerevisiae deletion strains, locus YMR263W, strain SAP30, active compounds read low
[4] = S. cerevisiae deletion strains, locus YPL055C, strain LGE1, active compounds read low
[5] = S. cerevisiae deletion strains, locus YAR019C, strain CDC15, active compounds read low
[6] = S. cerevisiae deletion strains, locus YBL105C, strain PKC1, active compounds read low
[7] = S. cerevisiae deletion strains, locus YBR135W, strain CKS1, active compounds read low
[8] = S. cerevisiae deletion strains, locus YBR136W, strain MEC1, active compounds read low
[9] = S. cerevisiae deletion strains, locus YBR160W, strain CDC28, active compounds read low
[10] = S. cerevisiae deletion strains, locus YDL017W, strain CDC7, active compounds read low
[11] = S. cerevisiae deletion strains, locus YDL108W, strain KIN28, active compounds read low
[12] = S. cerevisiae deletion strains, locus YDL132W, strain cdc53, active compounds read low
[13] = S. cerevisiae deletion strains, locus YDL214C, strain PRR2, active compounds read low
[14] = S. cerevisiae deletion strains, locus YDR052C, strain DBF4, active compounds read low
[15] = S. cerevisiae deletion strains, locus YDR226W, strain ADK1, active compounds read low
[16] = S. cerevisiae deletion strains, locus YDR477W, strain SNF1, active compounds read low
[17] = S. cerevisiae deletion strains, locus YER123W, strain YCK3, active compounds read low
[18] = S. cerevisiae deletion strains, locus YER133W, strain GLC7, active compounds read low
[19] = S. cerevisiae deletion strains, locus YFL009W, strain cdc4, active compounds read low
[20] = S. cerevisiae deletion strains, locus YFL029C, strain CAK1, active compounds read low
[21] = S. cerevisiae deletion strains, locus YFR003C, strain YPI1, active compounds read low
[22] = S. cerevisiae deletion strains, locus YFR019W, strain FAB1, active compounds read low
[23] = S. cerevisiae deletion strains, locus YFR028C, strain CDC14, active compounds read low
[24] = S. cerevisiae deletion strains, locus YGR040W, strain KSS1, active compounds read low
[25] = S. cerevisiae deletion strains, locus YGR052W, strain FMP48, active compounds read low
[26] = S. cerevisiae deletion strains, locus YGR092W, strain DBF2, active compounds read low
[27] = S. cerevisiae deletion strains, locus YHR079C, strain IRE1, active compounds read low
[28] = S. cerevisiae deletion strains, locus YHR082C, strain KSP1, active compounds read low
[29] = S. cerevisiae deletion strains, locus YHR205W, strain SCH9, active compounds read low
[30] = S. cerevisiae deletion strains, locus YJL095W, strain BCK1, active compounds read low
[31] = S. cerevisiae deletion strains, locus YJL128C, strain PBS2, active compounds read low
[32] = S. cerevisiae deletion strains, locus YJL157C, strain FAR1, active compounds read low
[33] = S. cerevisiae deletion strains, locus YJR016C, strain ILV3, active compounds read low
[34] = S. cerevisiae deletion strains, locus YJR066W, strain TOR1 (second series), active compounds read low
[35] = S. cerevisiae deletion strains, locus YJR066W, strain TOR1, active compounds read low
[36] = S. cerevisiae deletion strains, locus YKL048C, strain ELM1, active compounds read low
[37] = S. cerevisiae deletion strains, locus YKL067W, strain YNK1, active compounds read low
[38] = S. cerevisiae deletion strains, locus YKL101W, strain HSL1, active compounds read low
[39] = S. cerevisiae deletion strains, locus YKL193C, strain SDS22, active compounds read low
[40] = S. cerevisiae deletion strains, locus YKL203C, strain TOR2, active compounds read low
[41] = S. cerevisiae deletion strains, locus YLR113W, strain HOG1, active compounds read low
[42] = S. cerevisiae deletion strains, locus YLR133W, strain CKI1, active compounds read low
[43] = S. cerevisiae deletion strains, locus YLR403W, strain SFP1, active compounds read low
[44] = S. cerevisiae deletion strains, locus YML070W, strain DAK1, active compounds read low
[45] = S. cerevisiae deletion strains, locus YMR205C, strain PFK2 (second series), active compounds read low
[46] = S. cerevisiae deletion strains, locus YNL006W, strain LST8, active compounds read low
[47] = S. cerevisiae deletion strains, locus YNL020C, strain ARK1, active compounds read low
[48] = S. cerevisiae deletion strains, locus YNL161W, strain CBK1, active compounds read low
[49] = S. cerevisiae deletion strains, locus YNL183C, strain NPR1, active compounds read low
[50] = S. cerevisiae deletion strains, locus YNL207W, strain RIO2, active compounds read low
[51] = S. cerevisiae deletion strains, locus YNL222W, strain SSU72, active compounds read low
[52] = S. cerevisiae deletion strains, locus YNL307C, strain MCK1 (second series), active compounds read low
[53] = S. cerevisiae deletion strains, locus YOL136C, strain PFK27, active compounds read low
[54] = S. cerevisiae deletion strains, locus YOR061W, strain CKA2, active compounds read low
[55] = S. cerevisiae deletion strains, locus YOR119C, strain RIO1, active compounds read low
[56] = S. cerevisiae deletion strains, locus YOR231W, strain MKK1, active compounds read low
[57] = S. cerevisiae deletion strains, locus YOR329C, strain SCD5, active compounds read low
[58] = S. cerevisiae deletion strains, locus YPL031C, strain PHO85, active compounds read low
[59] = S. cerevisiae deletion strains, locus YPL153C, strain RAD53, active compounds read low
[60] = S. cerevisiae deletion strains, locus YPL204W, strain HRR25, active compounds read low
[61] = S. cerevisiae deletion strains, locus YPL209C, strain IPL1, active compounds read low
[62] = S. cerevisiae deletion strains, locus YPL256C, strain CLN2, active compounds read low
[63] = S. cerevisiae deletion strains, locus YPR025C, strain CCL1, active compounds read low
[64] = S. cerevisiae deletion strains, locus YPR106W, strain ISR1, active compounds read low
[65] = S. cerevisiae deletion strains, locus YPR111W, strain DBF20, active compounds read low
[66] = S. cerevisiae deletion strains, strain NNK1, active compounds read low
[67] = S. cerevisiae deletion strains, strain TSCII, active compounds read low

Measured: normalized growth

CC(C)(C)S(=O)(=O)/C(C#N)=C/N1CCCCC1
inactive: S. cerevisiae deletion strains, locus YBR229C, strain ROT2, active compounds read low 1.02 | [1] 0.989 | S. cerevisiae deletion strains, locus YDR150W, strain NUM1, active compounds read low 0.995 | S. cerevisiae deletion strains, locus YEL061C, strain CIN8, active compounds read low 1.05 | S. cerevisiae deletion strains, locus YGR078C, strain PAC10, active compounds read low 0.993 | [2] 1.02 | S. cerevisiae deletion strains, locus YHR087W, strain rtc3, active compounds read low 0.992 | S. cerevisiae deletion strains, locus YJL187C, strain SWE1, active compounds read low 0.986 | S. cerevisiae deletion strains, locus YJR043C, strain POL32, active compounds read low 0.983 | S. cerevisiae deletion strains, locus YJR075W, strain HOC1, active compounds read low 1.02 | S. cerevisiae deletion strains, locus YLR039C, strain RIC1, active compounds read low 1.02 | S. cerevisiae deletion strains, locus YLR058C, strain SHM2 (second series), active compounds read low 1.01 | S. cerevisiae deletion strains, locus YLR085C, strain ARP6, active compounds read low 1.04 | S. cerevisiae deletion strains, locus YLR262C, strain YPT6, active compounds read low 1.03 | S. cerevisiae deletion strains, locus YML094W, strain GIM5, active compounds read low 1.02 | S. cerevisiae deletion strains, locus YMR219W, strain ESC1, active compounds read low 1.02 | [3] 1 | S. cerevisiae deletion strains, locus YNL128W, strain TEP1, active compounds read low 1 | S. cerevisiae deletion strains, locus YNL153C, strain GIM3, active compounds read low 1 | S. cerevisiae deletion strains, locus YNL298W, strain CLA4 (second series), active compounds read low 1.02 | S. cerevisiae deletion strains, locus YNL322C, strain KRE1, active compounds read low 1.02 | S. cerevisiae deletion strains, locus YNR030W, strain Alg12, active compounds read low 1.02 | [4] 0.963 | S. cerevisiae deletion strains, locus YPL241C, strain CIN2, active compounds read low 1.02 | S. cerevisiae deletion strains, locus YPR135W, strain CTF4, active compounds read low 0.988 | S. cerevisiae strains, strain wild type, active compounds read low 1.01

FC(F)(F)c1cccc(-n2c(CSCc3cccc4ccccc34)n[nH]c2=S)c1
inactive: [5] 0.986 | [6] 1 | [7] 0.996 | [8] 1 | [9] 0.986 | [10] 0.993 | S. cerevisiae deletion strains, locus YDL028C, strain MPS1, active compounds read low 0.985 | [1] 0.989 | [11] 0.998 | [12] 0.988 | [13] 0.993 | [14] 1 | S. cerevisiae deletion strains, locus YDR054C, strain cdc34, active compounds read low 0.992 | [15] 0.986 | [16] 0.976 | [17] 0.958 | [18] 0.969 | [19] 0.978 | [20] 0.993 | [21] 1 | [22] 1.01 | [23] 0.994 | [24] 0.991 | [25] 1.08 | [26] 0.952 | [2] 1.12 | [27] 1.1 | [28] 1.09 | [29] 1.01 | S. cerevisiae deletion strains, locus YIL147C, strain SLN1, active compounds read low 0.999 | [30] 1.06 | [31] 0.979 | [32] 0.966 | [33] 0.993 | [34] 0.936 | [35] 1.09 | [36] 1 | [37] 0.989 | [38] 0.986 | [39] 0.99 | [40] 1.06 | [41] 1.07 | [42] 1 | [43] 0.973 | [44] 0.993 | S. cerevisiae deletion strains, locus YMR001C, strain CDC5, active compounds read low 0.992 | [45] 1 | S. cerevisiae deletion strains, locus YMR277W, strain FCP1, active compounds read low 0.976 | [46] 0.984 | [47] 1 | [48] 0.998 | [49] 1.13 | [50] 0.989 | [51] 0.997 | [52] 1 | S. cerevisiae deletion strains, locus YOL078W, strain AVO1, active compounds read low 0.99 | [53] 0.991 | [54] 0.977 | [55] 1.02 | [56] 1.09 | [57] 0.993 | [58] 0.977 | [59] 0.962 | [60] 0.967 | [61] 0.99 | [62] 1.1 | [63] 0.992 | [64] 0.981 | [65] 0.993 | [66] 1.01 | [67] 0.995

O=c1c2ccccc2[nH]c(=S)n1-c1cccc(C(F)(F)F)c1
active: [6] 0.811 | [7] 0.792 | [8] 0.774 | [10] 0.846 | [11] 0.565 | [14] 0.885 | [16] 0.427 | [18] 0.343 | [20] 0.633 | [24] 0.513 | [2] 0.334 | [30] 0.182 | [33] 0.717 | [40] 0.352 | [43] 0.459 | [55] 0.347 | [58] 0.589 | [59] 0.646 | [62] 0.824
inactive: [5] 0.927 | [9] 0.923 | [1] 0.954 | [12] 0.944 | [13] 0.908 | [15] 0.956 | [17] 0.899 | [19] 0.95 | [21] 0.917 | [22] 0.97 | [23] 0.949 | [25] 0.914 | [26] 0.874 | [27] 0.837 | [28] 0.832 | [29] 0.748 | [31] 0.957 | [32] 0.925 | [34] 0.892 | [35] 0.799 | [36] 0.862 | [37] 0.927 | [38] 0.865 | [39] 0.917 | [41] 0.912 | [42] 0.895 | [44] 0.926 | [45] 0.894 | [46] 0.965 | [47] 0.886 | [48] 0.929 | [49] 0.852 | [50] 0.943 | [51] 0.944 | [52] 0.884 | [53] 0.93 | [54] 0.833 | [56] 0.872 | [57] 0.948 | [60] 0.719 | [61] 0.95 | [63] 0.946 | [64] 0.948 | [65] 0.962 | [66] 0.961 | [67] 0.889

Cc1c(CC(C)(C)C(=O)O)n(Cc2ccc(Cl)cc2)c2ccc(F)cc12
inactive: S. cerevisiae deletion strains, locus YAL040C, strain CLN3, active compounds read low 0.974 | S. cerevisiae deletion strains, locus YCL061C, strain MRC1 (second series), active compounds read low 0.985 | S. cerevisiae deletion strains, locus YDR363W, strain ESC2, active compounds read low 0.986 | S. cerevisiae deletion strains, locus YER002W, strain NOP16, active compounds read low 0.978 | [3] 0.971 | S. cerevisiae deletion strains, locus YNL175C, strain NOP13, active compounds read low 0.985 | S. cerevisiae deletion strains, locus YNL197C, strain WHI3, active compounds read low 0.974 | S. cerevisiae deletion strains, locus YNL224C, strain SQS1, active compounds read low 0.978 | S. cerevisiae deletion strains, locus YOR083W, strain WHI5 (second series), active compounds read low 0.986 | [4] 0.923
